Source: the supplement of paper PMC4466140

Molecular target: AgAbp1
Assay: SPOT peptide array binding signal intensity (averaged, normalized) (arbitrary units (background-subtracted, floor 0; scale differs between SH3 domains)); higher = stronger binding of the SH3 domain to the peptide
In short: (§1)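 GST-fused SH3 domains from four yeast species were expressed in E. coli BL21(DE3), purified on glutathione Sepharose and incubated at 10 μg/ml overnight at 4°C in TBS-based blocking buffer on cellulose membranes carrying synthetic 15-mer peptides, with cysteines replaced by serines. Bound protein was detected with anti-GST antibody, an HRP anti-mouse secondary and luminol, then imaged and quantified with Genespotter. Binding signal is the normalized, background-subtracted spot intensity averaged over replicates, in arbitrary units that differ between domains.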

Row | Binder | SPOT peptide array binding signal intensity
1 | VGFRLALKFPSRITG | 156

Molecular target: AgBbc1
Assay: as above
In short: as §1

Row | Binder | SPOT peptide array binding signal intensity
2 | VGFRLALKFPSRITG | 89.2

Molecular target: AgBem1-D1
Assay: as above
In short: as §1

Row | Binder | SPOT peptide array binding signal intensity
3 | VGFRLALKFPSRITG | 596

Molecular target: AgBzz1-D1
Assay: as above
In short: as §1

Row | Binder | SPOT peptide array binding signal intensity
4 | VGFRLALKFPSRITG | 231

Molecular target: AgBzz1-D2
Assay: as above
In short: as §1

Row | Binder | SPOT peptide array binding signal intensity
5 | VGFRLALKFPSRITG | 180

Molecular target: AgCyk3
Assay: as above
In short: as §1

Row | Binder | SPOT peptide array binding signal intensity
6 | VGFRLALKFPSRITG | 107

Molecular target: AgFus1
Assay: as above
In short: as §1

Row | Binder | SPOT peptide array binding signal intensity
7 | VGFRLALKFPSRITG | 3790

Molecular target: AgHof1
Assay: as above
In short: as §1

Row | Binder | SPOT peptide array binding signal intensity
8 | VGFRLALKFPSRITG | 137

Molecular target: AgHse1
Assay: as above
In short: as §1

Row | Binder | SPOT peptide array binding signal intensity
9 | VGFRLALKFPSRITG | 3050

Molecular target: AgLsb1
Assay: as above
In short: as §1

Row | Binder | SPOT peptide array binding signal intensity
10 | VGFRLALKFPSRITG | 17.2

Molecular target: AgLsb4
Assay: as above
In short: as §1

Row | Binder | SPOT peptide array binding signal intensity
11 | VGFRLALKFPSRITG | 1990

Molecular target: AgMyo5
Assay: as above
In short: as §1

Row | Binder | SPOT peptide array binding signal intensity
12 | VGFRLALKFPSRITG | 9.5

Molecular target: AgNbp2
Assay: as above
In short: as §1

Row | Binder | SPOT peptide array binding signal intensity
13 | VGFRLALKFPSRITG | 1370

Molecular target: AgRvs167
Assay: as above
In short: as §1

Row | Binder | SPOT peptide array binding signal intensity
14 | VGFRLALKFPSRITG | 55.5

Molecular target: AgSho1
Assay: as above
In short: as §1

Row | Binder | SPOT peptide array binding signal intensity
15 | VGFRLALKFPSRITG | 2510

Molecular target: AgSla1-D1-D2
Assay: as above
In short: as §1

Row | Binder | SPOT peptide array binding signal intensity
16 | VGFRLALKFPSRITG | 505

Molecular target: AgSla1-D3
Assay: as above
In short: as §1

Row | Binder | SPOT peptide array binding signal intensity
17 | VGFRLALKFPSRITG | 31

Molecular target: CaAbp1-D1
Assay: as above
In short: as §1

Row | Binder | SPOT peptide array binding signal intensity
18 | VGFRLALKFPSRITG | 766

Molecular target: CaAbp1-D2
Assay: as above
In short: as §1

Row | Binder | SPOT peptide array binding signal intensity
19 | VGFRLALKFPSRITG | 1210

Molecular target: CaBbc1
Assay: as above
In short: as §1

Row | Binder | SPOT peptide array binding signal intensity
20 | VGFRLALKFPSRITG | 179

Molecular target: CaBem1-D1
Assay: as above
In short: as §1

Row | Binder | SPOT peptide array binding signal intensity
21 | VGFRLALKFPSRITG | 147

Molecular target: CaBzz1-D1
Assay: as above
In short: as §1

Row | Binder | SPOT peptide array binding signal intensity
22 | VGFRLALKFPSRITG | 976

Molecular target: CaBzz1-D2
Assay: as above
In short: as §1

Row | Binder | SPOT peptide array binding signal intensity
23 | VGFRLALKFPSRITG | 473

Molecular target: CaCyk3
Assay: as above
In short: as §1

Row | Binder | SPOT peptide array binding signal intensity
24 | VGFRLALKFPSRITG | 118

Molecular target: CaFus1
Assay: as above
In short: as §1

Row | Binder | SPOT peptide array binding signal intensity
25 | VGFRLALKFPSRITG | 5990

Molecular target: CaHof1
Assay: as above
In short: as §1

Row | Binder | SPOT peptide array binding signal intensity
26 | VGFRLALKFPSRITG | 13.8

Molecular target: CaHse1
Assay: as above
In short: as §1

Row | Binder | SPOT peptide array binding signal intensity
27 | VGFRLALKFPSRITG | 966

Molecular target: CaLsb1
Assay: as above
In short: as §1

Row | Binder | SPOT peptide array binding signal intensity
28 | VGFRLALKFPSRITG | 25

Molecular target: CaLsb4
Assay: as above
In short: as §1

Row | Binder | SPOT peptide array binding signal intensity
29 | VGFRLALKFPSRITG | 716

Molecular target: CaMyo5
Assay: as above
In short: as §1

Row | Binder | SPOT peptide array binding signal intensity
30 | VGFRLALKFPSRITG | 105

Molecular target: CaNbp2
Assay: as above
In short: as §1

Row | Binder | SPOT peptide array binding signal intensity
31 | VGFRLALKFPSRITG | 2320

Molecular target: CaRvs167
Assay: as above
In short: as §1

Row | Binder | SPOT peptide array binding signal intensity
32 | VGFRLALKFPSRITG | 703

Molecular target: CaRvs167-3
Assay: as above
In short: as §1

Row | Binder | SPOT peptide array binding signal intensity
33 | VGFRLALKFPSRITG | 2360

Molecular target: CaSho1
Assay: as above
In short: as §1

Row | Binder | SPOT peptide array binding signal intensity
34 | VGFRLALKFPSRITG | 3450

Molecular target: CaSla1-D1-D2
Assay: as above
In short: as §1

Row | Binder | SPOT peptide array binding signal intensity
35 | VGFRLALKFPSRITG | 108

Molecular target: CaSla1-D3
Assay: as above
In short: as §1

Row | Binder | SPOT peptide array binding signal intensity
36 | VGFRLALKFPSRITG | 782

Molecular target: ScAbp1
Assay: as above
In short: as §1

Row | Binder | SPOT peptide array binding signal intensity
37 | VGFRLALKFPSRITG | 137
